Results as given in PubChem BioAssay (NCATS).
Results filed as inconclusive are left out. Entries that show only a call come without a potency. Calls of active or inactive are those of the source. Unless noted, calls come from the whole dose curve.

Legend:
[1] = P-glycoprotein substrates identified in KB-8-5-11 adenocarcinoma cell line, qHTS therapeutic library screen (AID 1346987; active = well fitted curve in the direction sought with a large enough effect; an effect the other way counts as inactive or inconclusive; note: series mostly up to about 44 µM; nearly all actives have a fitted effect of over 65% in size)
How it was run: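 KB-8-5-11: colchicine-selected sub-line of KB-3-1 over-expressing P-gp; assay medium lacked colchicine. 72 h drug exposure at 37 degree C, CellTiter-Glo.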

[2] = NS1 protein of Zika virus - qHTS assay to identify small molecule inhibitors in human HEK 293 cells (AID 1347053; active = well fitted curve in the direction sought with a large enough effect; an effect the other way counts as inactive or inconclusive; note: series mostly up to about 46 µM; nearly all actives have a fitted effect of over 55% in size)
How it was run: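 HEK 293 cells, seeded 20 h at 37 C, were pretreated with compound 1 h, then infected with ZIKV MR766 (MOI = 0.5) for 24 h. NS1 was read by TR-FRET with two anti-NS1 antibodies, normalized to uninfected and infected wells.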

[3] = qHTS for Inhibitors of the Functional Ribonucleoprotein Complex (vRNP) of Lassa (LASV) Arenavirus: LASV Primary Screen - GLuc reporter signal (AID 1347082; calls by dose curve; tested in HEK293 reporter line; note: series mostly up to about 57 µM; nearly all actives have a fitted effect of over 60% in size)
[4] = qHTS for Inhibitors of the Functional Ribonucleoprotein Complex (vRNP) of Lymphocytic Choriomeningitis Arenaviruses (LCMV): Viability assay - alamar blue signal for LCMV Primary Screen (AID 1347085; calls by dose curve; tested in HEK293 reporter line; note: series mostly up to about 57 µM; nearly all actives have a fitted effect of over 80% in size)
[5] = biological target: Nucleoprotein (Lymphocytic choriomeningitis virus (strain Armstrong)) (UniProt P09992); assay: qHTS for Inhibitors of the Functional Ribonucleoprotein Complex (vRNP) of Lymphocytic Choriomeningitis Arenaviruses (LCMV): LCMV Primary Screen - GLuc reporter signal (AID 1347086); note: series mostly up to about 57 µM; nearly all actives have a fitted effect of over 70% in size
[6] = qHTS of pediatric cancer cell lines to identify multiple opportunities for drug repurposing: Primary screen for TC32 cells (AID 1347089; active = well fitted curve in the direction sought with a large enough effect; an effect the other way counts as inactive or inconclusive; note: nearly all actives have a fitted effect of over 60% in size)
How it was run: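 Luminescent ATP read-out (CellTiter-Glo) of metabolically active TC32 cells after 48 h exposure. Concentration-response curves came from 11-point (MIPE, 0.78 nM–46 µM) or 8-point (NPC, 0.59 nM–46 µM) primary titrations; follow-up used 11 points.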

[7] = qHTS of pediatric cancer cell lines to identify multiple opportunities for drug repurposing: Primary screen for DAOY cells (AID 1347090; active = well fitted curve in the direction sought with a large enough effect; an effect the other way counts as inactive or inconclusive; note: series mostly up to about 46 µM; nearly all actives have a fitted effect of over 55% in size)
How it was run: (§1)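 Eight- or eleven-point concentration series, 48 h treatment at 37 degrees C in growth media; readout CellTiter-Glo luminescence. Potency and efficacy were taken from the concentration-response curves.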

[8] = qHTS of pediatric cancer cell lines to identify multiple opportunities for drug repurposing: Primary screen for SJ-GBM2 cells (AID 1347091; active = well fitted curve in the direction sought with a large enough effect; an effect the other way counts as inactive or inconclusive)
How it was run: as §1

[9] = qHTS of pediatric cancer cell lines to identify multiple opportunities for drug repurposing: Primary screen for A673 cells (AID 1347092; active = well fitted curve in the direction sought with a large enough effect; an effect the other way counts as inactive or inconclusive; note: nearly all actives have a fitted effect of over 45% in size)
How it was run: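 Cell viability of A673 measured by CellTiter-Glo ATP luminescence after 48 hours compound exposure. Dilution series spanned 0.78 nM to 46 µM (MIPE, 11-point) or 0.59 nM to 46 µM (NPC, 8-point); bortezomib 2.3 uM positive control.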

[10] = qHTS for Inhibitors of the Functional Ribonucleoprotein Complex (vRNP) of Lassa (LASV) Arenavirus: Viability assay - alamar blue signal for LASV Primary Screen (AID 1347083; calls by dose curve; tested in HEK293 reporter line; note: series mostly up to about 57 µM; nearly all actives have a fitted effect of over 80% in size)
[11] = Natriuretic polypeptide receptor (hNpr1) antagonism - Pilot counterscreen GloSensor control cell line (AID 1347045); note: potency is the fitted concentration of half-maximal effect
How it was run: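 HEK293 cells carrying the GloSensor cGMP sensor (GIP/pGS-40F) were loaded with 2% GloSensor reagent for 2 h, exposed to compounds for 30 min, and then stimulated with 50 uM sodium nitroprusside for 20 min at room temperature.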

[12] = biological target: Atrial natriuretic peptide receptor 1 (Homo sapiens) (UniProt P16066); assay: Natriuretic polypeptide receptor (hNpr1) antagonism - Pilot screen (AID 1347049);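 note: agonist-evoked cGMP luminescence read 20 min after hNppA addition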; note: potency is the fitted concentration of half-maximal effect
How it was run: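 HEK293 cells co-expressing hNpr1 and the GloSensor pGS-40F cGMP luciferase sensor were preloaded with 2% GloSensor reagent for 2 h. Compounds were added for 30 min at room temperature, then cells were stimulated with 0.1 nM hNppA for 20 min before luminescence readout.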

[13] = biological target: Atrial natriuretic peptide receptor 2 (Homo sapiens) (UniProt P20594); assay: Natriuretic polypeptide receptor (hNpr2) antagonism - Pilot subtype selectivity assay (AID 1347050); note: potency is the fitted concentration of half-maximal effect
How it was run: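 cGMP-sensor HEK293/hNpr2 cells; 2% GloSensor reagent 2 h RT; compounds 30 min; baseline luminescence read; 1 nM hNppC agonist 20 min RT; final luminescence read by CCD camera. Antagonism = reduced post-agonist signal.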

[14] = biological target: T1, Tyrosine-protein phosphatase non-receptor type substrate 1 (Homo sapiens) + Leukocyte surface antigen CD47 (Homo sapiens) (UniProt P78324+Q08722); assay: CD47-SIRPalpha protein protein interaction - LANCE assay qHTS validation (AID 1347057; active = well fitted curve in the direction sought with a large enough effect in the signal ratio, with a control signal flat, not every such curve was filed as active; the % refers to the signal ratio; note: series mostly up to about 38 µM)
How it was run: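 First, His-tagged CD47 and Eu-labelled anti-His antibody met the compound for 30 min; next, site-specifically biotinylated SIRPalpha was added for 30 min; finally streptavidin-APC was added before reading the TR-FRET ratio.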

[15] = biological target: T1, Tyrosine-protein phosphatase non-receptor type substrate 1 (Homo sapiens) + Leukocyte surface antigen CD47 (Homo sapiens); assay: CD47-SIRPalpha protein protein interaction - HTRF assay qHTS validation (AID 1347058; active = well fitted curve in the direction sought with a large enough effect in the signal ratio, not every such curve was filed as active; the % refers to the signal ratio; note: series mostly up to about 38 µM)
How it was run: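 TR-FRET read (Ch1/Ch2 ratio) of soluble extracellular CD47 and Avi-biotinylated SIRPalpha domains in PBS pH 7.4 with 0.05% IGEPAL; 7-point compound titration. Sequential 30 min room-temperature steps; non-biotinylated SIRPalpha as control inhibitor.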

[16] = biological target: T1, Tyrosine-protein phosphatase non-receptor type substrate 1 (Homo sapiens) + Leukocyte surface antigen CD47 (Homo sapiens); assay: CD47-SIRPalpha protein protein interaction - Alpha assay qHTS validation (AID 1347059; active = well fitted curve in the direction sought with a large enough effect; an effect the other way counts as inactive or inconclusive;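 note: bead proximity luminescence from CD47 binding SIRPalpha after compound preincubation with SIRPalpha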; note: potency is the fitted concentration of half-maximal effect)
How it was run: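 Soluble extracellular domains: Avi-tag biotinylated SIRPalpha (25 nM) preincubated 30 min RT with compound, then 6His-CD47 (12.5 nM) 30 min; Ni-NTA acceptor and streptavidin donor beads (10 ug/mL) 30 min, AlphaScreen read. PBS pH 7.4, 0.05% IGEPAL.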

[17] = biological target: Parathyroid hormone/parathyroid hormone-related peptide receptor (Homo sapiens) (UniProt Q03431); assay: qHTS for PTHR1 Agonists: Optimization Screen against the NCGC LOPAC library (AID 1347079; active = well fitted curve in the direction sought with a large enough effect; an effect the other way counts as inactive or inconclusive;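 note: GloSensor cAMP luminescence in HEK-293 GP2 cells expressing human PTHR1 with IBMX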)
How it was run: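 Compounds were tested across a qHTS titration. PTHR1-expressing GP2 cells report cAMP rises via GloSensor luminescence after 1 hr compound exposure at 37C with IBMX present.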

Nucleoprotein (Lymphocytic choriomeningitis virus (strain Armstrong)), sequence (P09992 whole entry, looked up): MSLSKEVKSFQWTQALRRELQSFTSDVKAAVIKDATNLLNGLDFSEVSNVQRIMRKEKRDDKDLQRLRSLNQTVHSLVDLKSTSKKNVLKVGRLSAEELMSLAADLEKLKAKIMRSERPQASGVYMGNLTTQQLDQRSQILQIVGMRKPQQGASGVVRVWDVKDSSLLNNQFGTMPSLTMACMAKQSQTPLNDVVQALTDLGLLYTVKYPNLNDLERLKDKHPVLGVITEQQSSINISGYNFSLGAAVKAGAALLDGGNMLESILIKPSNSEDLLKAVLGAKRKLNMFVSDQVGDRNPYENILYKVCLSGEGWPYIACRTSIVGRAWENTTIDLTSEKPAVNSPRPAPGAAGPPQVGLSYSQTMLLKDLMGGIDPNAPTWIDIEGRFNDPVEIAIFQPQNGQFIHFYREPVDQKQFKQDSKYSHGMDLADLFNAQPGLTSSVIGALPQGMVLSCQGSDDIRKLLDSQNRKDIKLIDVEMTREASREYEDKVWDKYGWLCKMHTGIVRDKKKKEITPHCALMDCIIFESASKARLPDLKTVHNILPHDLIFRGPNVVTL
T1 sequence (P78324 whole entry, looked up): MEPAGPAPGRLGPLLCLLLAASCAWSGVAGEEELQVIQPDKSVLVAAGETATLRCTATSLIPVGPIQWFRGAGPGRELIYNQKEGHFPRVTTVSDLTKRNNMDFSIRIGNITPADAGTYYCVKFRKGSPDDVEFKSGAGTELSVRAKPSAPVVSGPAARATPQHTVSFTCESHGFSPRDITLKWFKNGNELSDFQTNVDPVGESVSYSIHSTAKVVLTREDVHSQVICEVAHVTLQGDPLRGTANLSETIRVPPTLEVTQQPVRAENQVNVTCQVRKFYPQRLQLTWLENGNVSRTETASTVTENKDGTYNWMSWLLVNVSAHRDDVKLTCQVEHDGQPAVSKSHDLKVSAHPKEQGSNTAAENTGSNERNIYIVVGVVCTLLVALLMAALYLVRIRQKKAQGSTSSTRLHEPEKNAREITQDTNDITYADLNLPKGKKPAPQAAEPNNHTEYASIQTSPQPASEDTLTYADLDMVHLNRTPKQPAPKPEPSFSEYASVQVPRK
T1 sequence (Q08722 whole entry, looked up): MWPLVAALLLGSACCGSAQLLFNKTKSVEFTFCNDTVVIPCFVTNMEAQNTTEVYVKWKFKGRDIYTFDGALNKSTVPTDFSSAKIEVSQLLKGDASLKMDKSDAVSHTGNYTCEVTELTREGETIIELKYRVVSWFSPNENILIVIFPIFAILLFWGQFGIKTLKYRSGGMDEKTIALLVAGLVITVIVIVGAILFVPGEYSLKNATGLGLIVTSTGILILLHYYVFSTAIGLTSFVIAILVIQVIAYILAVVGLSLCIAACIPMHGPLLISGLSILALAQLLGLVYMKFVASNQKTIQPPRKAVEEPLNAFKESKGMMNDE
Parathyroid hormone/parathyroid hormone-related peptide receptor (Homo sapiens), sequence (Q03431 whole entry, looked up): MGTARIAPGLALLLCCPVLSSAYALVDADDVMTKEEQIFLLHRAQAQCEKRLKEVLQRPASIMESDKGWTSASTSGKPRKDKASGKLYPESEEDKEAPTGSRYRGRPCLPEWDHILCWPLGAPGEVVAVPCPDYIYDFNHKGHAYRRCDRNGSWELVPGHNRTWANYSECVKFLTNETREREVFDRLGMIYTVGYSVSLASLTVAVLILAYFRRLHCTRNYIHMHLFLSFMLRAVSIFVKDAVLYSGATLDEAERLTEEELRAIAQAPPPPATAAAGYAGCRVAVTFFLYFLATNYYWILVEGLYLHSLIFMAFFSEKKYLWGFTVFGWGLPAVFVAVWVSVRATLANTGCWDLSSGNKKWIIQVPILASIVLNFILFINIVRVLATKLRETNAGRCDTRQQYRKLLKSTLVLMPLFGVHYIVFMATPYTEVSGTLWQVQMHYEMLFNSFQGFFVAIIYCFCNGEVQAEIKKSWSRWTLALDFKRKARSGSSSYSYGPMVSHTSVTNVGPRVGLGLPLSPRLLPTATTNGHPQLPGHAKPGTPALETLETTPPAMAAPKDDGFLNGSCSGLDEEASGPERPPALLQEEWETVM
Atrial natriuretic peptide receptor 2 (Homo sapiens), sequence (P20594 whole entry, looked up): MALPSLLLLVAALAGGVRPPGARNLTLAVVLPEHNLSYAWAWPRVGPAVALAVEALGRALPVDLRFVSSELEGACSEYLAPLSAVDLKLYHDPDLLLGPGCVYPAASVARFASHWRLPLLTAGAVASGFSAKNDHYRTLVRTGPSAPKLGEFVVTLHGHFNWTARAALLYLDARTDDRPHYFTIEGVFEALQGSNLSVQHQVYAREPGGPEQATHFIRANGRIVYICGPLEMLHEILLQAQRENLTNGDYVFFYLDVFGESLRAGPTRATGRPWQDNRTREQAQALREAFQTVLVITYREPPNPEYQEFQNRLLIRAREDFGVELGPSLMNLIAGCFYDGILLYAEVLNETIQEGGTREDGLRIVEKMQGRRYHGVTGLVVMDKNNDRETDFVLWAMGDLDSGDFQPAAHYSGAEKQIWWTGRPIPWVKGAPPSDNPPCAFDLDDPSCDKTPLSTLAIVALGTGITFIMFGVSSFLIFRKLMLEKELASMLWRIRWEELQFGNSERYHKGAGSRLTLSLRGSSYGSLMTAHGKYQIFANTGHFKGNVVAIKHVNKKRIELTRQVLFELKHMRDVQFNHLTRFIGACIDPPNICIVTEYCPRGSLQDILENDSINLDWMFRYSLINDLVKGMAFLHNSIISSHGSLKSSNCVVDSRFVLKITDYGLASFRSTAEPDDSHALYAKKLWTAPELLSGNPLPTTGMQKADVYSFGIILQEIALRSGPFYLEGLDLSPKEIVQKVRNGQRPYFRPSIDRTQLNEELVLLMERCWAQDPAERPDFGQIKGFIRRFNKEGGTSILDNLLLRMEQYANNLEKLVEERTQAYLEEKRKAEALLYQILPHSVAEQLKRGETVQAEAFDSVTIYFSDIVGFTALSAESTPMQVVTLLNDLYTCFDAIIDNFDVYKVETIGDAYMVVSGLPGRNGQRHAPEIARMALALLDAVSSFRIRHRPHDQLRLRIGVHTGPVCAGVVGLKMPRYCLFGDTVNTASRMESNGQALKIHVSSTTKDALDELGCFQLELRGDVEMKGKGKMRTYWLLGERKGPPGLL
Atrial natriuretic peptide receptor 1 (Homo sapiens), sequence (P16066 whole entry, looked up): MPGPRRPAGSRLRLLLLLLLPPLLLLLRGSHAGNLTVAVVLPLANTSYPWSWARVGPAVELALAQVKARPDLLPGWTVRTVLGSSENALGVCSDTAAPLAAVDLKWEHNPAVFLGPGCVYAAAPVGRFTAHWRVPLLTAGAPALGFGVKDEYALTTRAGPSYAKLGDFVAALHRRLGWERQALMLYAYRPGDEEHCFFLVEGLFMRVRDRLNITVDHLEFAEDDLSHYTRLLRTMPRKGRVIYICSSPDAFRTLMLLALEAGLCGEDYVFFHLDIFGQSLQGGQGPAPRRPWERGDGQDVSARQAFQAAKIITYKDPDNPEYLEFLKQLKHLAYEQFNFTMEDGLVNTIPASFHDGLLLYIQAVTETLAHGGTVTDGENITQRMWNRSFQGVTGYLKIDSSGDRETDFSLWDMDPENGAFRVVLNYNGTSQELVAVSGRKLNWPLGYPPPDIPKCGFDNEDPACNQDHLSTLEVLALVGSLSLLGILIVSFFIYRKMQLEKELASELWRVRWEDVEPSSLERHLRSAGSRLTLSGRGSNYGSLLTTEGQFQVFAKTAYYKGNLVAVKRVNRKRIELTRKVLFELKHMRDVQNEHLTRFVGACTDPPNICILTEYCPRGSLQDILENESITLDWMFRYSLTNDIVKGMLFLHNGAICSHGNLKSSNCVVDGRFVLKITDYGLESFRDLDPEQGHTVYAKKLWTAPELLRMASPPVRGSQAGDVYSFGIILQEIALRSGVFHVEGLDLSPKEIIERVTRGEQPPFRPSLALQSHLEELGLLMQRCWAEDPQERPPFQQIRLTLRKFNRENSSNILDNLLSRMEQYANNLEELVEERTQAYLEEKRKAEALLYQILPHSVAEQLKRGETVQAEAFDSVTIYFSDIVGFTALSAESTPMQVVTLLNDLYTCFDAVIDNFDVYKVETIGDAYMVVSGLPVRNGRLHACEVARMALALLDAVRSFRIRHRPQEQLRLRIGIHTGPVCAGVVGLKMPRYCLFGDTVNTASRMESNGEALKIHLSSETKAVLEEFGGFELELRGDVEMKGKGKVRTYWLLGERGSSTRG

SMILES	Potency [1]	Potency [2]	Potency [3]	Potency [4]	Potency [5]	Potency [6]	Potency [7]	Potency [8]	Potency [9]	Potency [10]	Potency [11]	Potency [12]	Potency [13]	outcome [14]	outcome [15]	Potency [16]	outcome [17]
CC(N[C@H]1C[C@H]1c1ccccc1)c1ccc2c(c1)OCCO2 (some centres undefined)	inactive	inactive	inactive	inactive	inactive	inactive	inactive	inactive	inactive								
C#CC1(O)CCC2C3CCC4=CC(=O)CCC4(C)C3CCC21C (centres undefined)	inactive	inactive	inactive			inactive	inactive	inactive	inactive	inactive							
c1cc2c(cc1[C@H]1OC[C@H]3[C@H]1CO[C@H]3c1ccc3c(c1)OCO3)OCO2	inactive	inactive		inactive	inactive	inactive	inactive	inactive	inactive	inactive							
NC(CCP(=O)(O)O)C(=O)O (centres undefined)		inactive	inactive	inactive	inactive					inactive	inactive	inactive	inactive	inactive	inactive	inactive	inactive
NC1CCc2cc(O)c(O)cc2C1 (centres undefined)		inactive	inactive	inactive	inactive					inactive	inactive	inactive	inactive	inactive	inactive	inactive	inactive
CC(C)NC(C)Cc1ccc(I)cc1 (centres undefined)		inactive	inactive	inactive	inactive					inactive	inactive		inactive	inactive	inactive	inactive	inactive
Cc1nccc2c1[nH]c1ccccc12		inactive	inactive	inactive	inactive					inactive	inactive	inactive	inactive	inactive	inactive	inactive	inactive
CNCCc1c[nH]c2ccc(O)cc12		inactive	inactive	inactive	inactive					inactive	inactive	inactive	inactive	inactive	inactive	inactive	inactive
O=C1CCCN1CC#CCN1CCCC1		inactive	inactive	inactive	inactive					inactive	inactive	inactive	inactive	inactive	inactive	inactive	inactive
C[C@]12CCC3C(CC[C@H]4C[C@H](O)CC[C@]34C)C1CC[C@@H]2C(=O)CO (some centres undefined)		inactive	inactive	inactive	inactive					inactive	inactive	inactive	inactive	inactive	inactive	inactive	inactive
Nc1ccc(Cl)cc1N		inactive	inactive	inactive	inactive	inactive	inactive	inactive		inactive							
CC(C)Oc1cccnc1N(C)C1CCN(Cc2ccccc2)CC1		inactive	inactive	inactive	inactive					inactive	inactive	inactive	inactive	inactive	inactive	inactive	inactive
NCCc1c[nH]c2ccc(O)cc12		inactive	inactive	inactive	inactive					inactive	inactive	inactive	inactive	inactive	inactive	inactive	inactive
CC(=O)[C@H]1CCC2C3CC[C@H]4C[C@H](O)CC[C@]4(C)C3CC[C@@]21C (some centres undefined)		inactive	inactive	inactive	inactive					inactive	inactive	inactive	inactive	inactive	inactive	inactive	inactive
CS(=N)(=O)CC[C@H](N)C(=O)O (some centres undefined)		inactive	inactive	inactive	inactive					inactive	inactive	inactive	inactive	inactive	inactive	inactive	inactive
Cn1cnc(CCN)c1		inactive	inactive	inactive	inactive					inactive	inactive	inactive	inactive	inactive	inactive	inactive	inactive
O=C(O)Cc1cnc[nH]1		inactive	inactive	inactive	inactive					inactive	inactive	inactive	inactive	inactive	inactive	inactive	inactive
NC(N)=NOCCC(N)C(=O)O (centres undefined)		inactive	inactive	inactive	inactive					inactive	inactive	inactive	inactive	inactive	inactive	inactive	inactive
C=CCN1CC[C@]23CCCCC2[C@H]1Cc1ccc(O)cc13 (some centres undefined)		inactive	inactive	inactive	inactive					inactive	inactive	inactive	inactive	inactive	inactive	inactive	inactive
CCCCc1ccc(C(=O)O)nc1		inactive	inactive	inactive	inactive					inactive	inactive	inactive	inactive	inactive	inactive	16.5 µM (active)	inactive
O=C(Nc1ccccc1-c1ccc(Cl)cc1)c1cccnc1Cl		inactive	inactive	inactive	inactive	inactive	inactive	inactive	inactive	inactive							

SMILES	Potency [1]	Potency [2]	Potency [3]	Potency [4]	Potency [5]	Potency [6]	Potency [7]	Potency [8]	Potency [9]	Potency [10]	Potency [11]	Potency [12]	Potency [13]	outcome [14]	outcome [15]	Potency [16]	outcome [17]
CCOP(=O)(NC(C)C)Oc1ccc(SC)c(C)c1 (centres undefined)		inactive	inactive	inactive	inactive	inactive	inactive	inactive	inactive	inactive							
CN1C2CCC1CC(OC(=O)c1cc(Cl)cc(Cl)c1)C2 (centres undefined)		inactive	inactive	inactive	inactive					inactive	inactive	inactive	inactive	inactive	inactive	inactive	inactive
O=C(O)CC[N+](=O)[O-]		inactive	inactive	inactive	inactive					inactive	inactive	inactive	inactive	inactive	inactive	inactive	inactive
CCCN1CCO[C@@H]2c3cc(O)ccc3OC[C@H]21		inactive	inactive	inactive	inactive					inactive	inactive	inactive	inactive	inactive	inactive	inactive	inactive
O=C(Cc1ccc(Cl)c(Cl)c1)N1CCCCC1CN1CCCC1 (centres undefined)		inactive	inactive	inactive	inactive					inactive	inactive	inactive	inactive	inactive	inactive	inactive	inactive
c1ccc2sc(C3(N4CCCCC4)CCCCC3)cc2c1		inactive	inactive	inactive	inactive					inactive	inactive	inactive	inactive	inactive	inactive	inactive	inactive
COc1cc(C(O)CN)ccc1O (centres undefined)		inactive	inactive	inactive	inactive					inactive	inactive	inactive	inactive	inactive	inactive	inactive	inactive
NC(CP(=O)(O)O)C(=O)O (centres undefined)		inactive	inactive	inactive	inactive					inactive	inactive	inactive	inactive	inactive	inactive	inactive	inactive
Clc1cnc(Oc2ccc(Oc3ncc(Cl)cc3Cl)cc2)c(Cl)c1		inactive	inactive	inactive	inactive					inactive	inactive	inactive	inactive	inactive	inactive	inactive	inactive
CNCCc1ccc(O)c(O)c1		inactive	inactive	inactive	inactive					inactive	inactive	inactive	inactive	inactive	inactive	inactive	inactive
NCc1cc(=O)[nH]o1		inactive	inactive	inactive	inactive					inactive	inactive	inactive	inactive	inactive	inactive	inactive	inactive
NCCc1c[nH]c2ccccc12		inactive	inactive	inactive	inactive					inactive	inactive	inactive	inactive	inactive	inactive	inactive	inactive
CN[C@@H]1C[C@@H](c2ccc(Cl)c(Cl)c2)c2ccccc21											26.1 µM (active)	0.757 µM (active)	18.5 µM (active)	inactive	inactive	inactive	inactive
CCCN(CCC)[C@@H]1CCc2ccc(O)cc2C1		inactive	inactive	inactive	inactive					inactive	inactive	inactive	inactive	inactive	inactive	inactive	inactive
NC(=NCCC[C@H](N)C(=O)O)N[N+](=O)[O-]		inactive	inactive	inactive	inactive					inactive	inactive	inactive	inactive	inactive	inactive	inactive	inactive
C[C@]12N[C@H](Cc3ccccc31)c1ccccc12		inactive	inactive	inactive	inactive					inactive	inactive	inactive	inactive	inactive	inactive		inactive
CCCN(CCC)C1CCc2ccc(O)cc2C1 (centres undefined)		inactive	inactive	inactive	inactive					inactive	inactive	inactive	inactive	inactive	inactive	inactive	inactive
COC(C)(C)CCCC(C)C/C=C/C(C)=C/C(=O)OC(C)C (centres undefined)		inactive	inactive	inactive	inactive	inactive	inactive	inactive	inactive	inactive							
C#CCOC(=O)C1=CCCN(C)C1		inactive	inactive	inactive	inactive					inactive	inactive	inactive	inactive	inactive	inactive	inactive	inactive
C[C@@H]1O[C@H](C[N+](C)(C)C)C[C@H]1O		inactive	inactive	inactive	inactive					inactive	inactive	inactive	inactive	inactive	inactive	inactive	inactive
C[N+]1(C)C2CCC1CC(OC(=O)C(CO)c1ccccc1)C2 (centres undefined)		inactive	inactive	inactive	inactive					inactive	inactive	inactive	inactive	inactive	inactive	inactive	inactive
